Screens (PubChem)
Tb PYK inh = qHTS of Trypanosoma Brucei Inhibitors. pyruvate kinase (Trypanosoma brucei), Q57TT1. TbPYK enzyme, Kinase-Glo Plus ATP luminescence, 45 min. Potency, µM (doses to about 76.8 µM), without a hit: top-dose activity, negative = inhibition, usual class: inhibitors. actives 0.12% (n = 410,000); also: potency is read from the fitted curve at half-maximal effect; % is scaled to controls: 0 for no effect and ±100 for the full control effect; nearly all actives have a fitted effect of over 50% in size
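ADP (130 uM final) triggers the TbPYK reaction after compound addition; incubation is 45 min at room temperature. Kinase-Glo Plus is then added and luminescence imaged. Normalized data are fitted to concentration-effect curves.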
Cycloheximide cs = Cycloheximide Counterscreen for Small Molecule Inhibitors of Shiga Toxin. cell reporter, cycloheximide protein synthesis inhibition counterscreen. max response, %. actives 12% (n = 300,000); in the data active = max response mostly above about 13%, no sharp cut-off; inactive = mostly below about 14%; also: read at 38.3 µM for the half of the compounds with a filed dose; 0% is about no effect
Sm TGR inh = qHTS Assay for the Inhibitors of Schistosoma Mansoni Peroxiredoxins; Schistosoma mansoni thioredoxin glutathione reductase (TGR), Q962Y6; purified TGR, DTNB reduction, TNB absorbance 405 nm; Potency, µM (doses to about 114 µM), for the others: at the top dose activity change, negative = inhibition, usual class: inhibitors; actives 3% (n = 360,000); also: potency is read from the fitted curve at half-maximal effect; % is scaled to controls: 0 for no effect and ±100 for the full control effect; nearly all actives have a fitted effect of over 60% in size
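First, TGR (20 nM dispensed) and NADPH were mixed with compound. Second, a 15 min room-temperature incubation followed. Third, further NADPH and then DTNB were added to start the reaction. Finally, TNB absorbance was monitored kinetically.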
Shiga toxin inh = A qHTS for Small Molecule Inhibitors of Shiga Toxin. actives 9.2% (n = 290,000). Vero cells, Shiga toxin protein synthesis inhibition reporter. inhibition, % at 38.7 µM; in the data active = inhibition mostly above about 28%, no sharp cut-off; inactive = mostly below about 43%; also: 0% is about no effect
Giardia FBPA inh = qHTS Assay for Inhibitors of Fructose-1,6-bisphosphate Aldolase from Giardia Lamblia; A8B2U2; purified Giardia FBPA; Potency, µM (top dose mostly 59.6 µM), without a hit: at the top dose activity, negative = inhibition, hits mostly inhibitors; actives 0.71% (n = 290,000); AID 2451, 2010; also: potency is read from the fitted curve at half-maximal effect; % is scaled to controls: 0 for no effect and ±100 for the full control effect; nearly all actives have a fitted effect of over 55% in size
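Giardia FBPA (40 nM reagent) was preincubated 10 min at RT with compound (up to 57.5 uM final), then substrate plus GAPDH/TPI/NAD/arsenate coupling system with diaphorase/resazurin was added; resorufin fluorescence (525/598 nm) was read after 20 min.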
LmPK inhibitor = qHTS Assay for Inhibitors of Leishmania Mexicana Pyruvate Kinase (LmPK). Potency, µM (top dose mostly 57.5 µM), without a hit: top-dose activity change, negative = inhibition, actives largely listed as inhibitors. AID 1721, 2009. actives 0.37% (n = 290,000). purified LmPK, Kinase-Glo ATP luminescence, 1 h. Q27686; also: potency is read from the fitted curve at half-maximal effect; % is scaled to controls: 0 for no effect and ±100 for the full control effect
Target sequence (Q27686 whole entry, looked up): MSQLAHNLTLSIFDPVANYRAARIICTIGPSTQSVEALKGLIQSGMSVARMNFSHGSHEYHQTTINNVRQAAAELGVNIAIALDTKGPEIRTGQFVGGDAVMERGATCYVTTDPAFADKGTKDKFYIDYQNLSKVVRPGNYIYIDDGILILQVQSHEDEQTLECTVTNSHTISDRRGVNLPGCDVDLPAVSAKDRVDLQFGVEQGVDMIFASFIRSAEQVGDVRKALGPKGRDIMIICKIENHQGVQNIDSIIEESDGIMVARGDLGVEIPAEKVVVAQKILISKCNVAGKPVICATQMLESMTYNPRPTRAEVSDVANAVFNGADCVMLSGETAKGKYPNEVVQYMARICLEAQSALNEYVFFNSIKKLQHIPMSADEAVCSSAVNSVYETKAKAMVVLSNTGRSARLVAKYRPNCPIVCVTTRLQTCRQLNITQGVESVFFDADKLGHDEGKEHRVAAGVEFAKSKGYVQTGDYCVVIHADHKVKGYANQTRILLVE
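ATP generated from ADP (0.1 mM) and PEP (0.5 mM) by 0.1 nM LmPK over 1 h at room temperature (pH 7.2 imidazole buffer) was detected by coupled luciferase luminescence. Values were normalized to uninhibited and no-enzyme wells.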
* marks the source's active call; other numbers are inactive results; ? = inconclusive; . = not tested or not shown; [ ] = remark or other dose. Many of the other results were omitted from the sample, so hits are more common in it than they were. Unless noted, calls follow the shape of the dose curve; as a rule, active = well fitted curve in the direction sought with a large enough effect; inconclusive = small, poorly fitted or top-dose-only effect, or another doubt; inactive = no such curve, though single readings can be large; an effect the other way counts as inactive or inconclusive.

SMILES | Tb PYK inh | Cycloheximide cs | Sm TGR inh | Shiga toxin inh | Giardia FBPA inh | LmPK inhibitor
Cc1c(Br)c([N+](=O)[O-])nn1CC(=O)N1CCCc2ccccc21 | -14% | 14 | -1% | 28 | 12% | -5%
Clc1ccc(CCNCc2ccncc2)c(Cl)c1 | -2% | 4 | 28µM* | 26 | ? | -4%
O=C1C(=C(c2ccccc2)c2ccccc2)Nc2ccccc21 | 2% | 4 | -23% | 3 | -17% | -5%
COc1cccc(NC(=O)CSC2=Nc3ccccc3N=C(c3ccc(F)cc3)C2)c1 | 5% | . | 0% | . | . | .
COc1ccc(NC(=O)c2cc(Br)ccc2Cl)c([N+](=O)[O-])c1 | 2% | 1 | 0% | -1 | 3% | -2%
CCOC(=O)/C=C1/SCC(=O)N1CC(=O)c1ccc[nH]1 | 1% | . | . | . | . | .
CCOc1ccccc1N1Cc2ccccc2C1 | -10% | -4 | 13µM* | -24 | -10% | 0%
COc1ccccc1OCC(=O)Nc1ccccn1 | ? | 27* | 0% | 27 | -2% | 13µM*
Cc1c(C(=O)NCc2ccco2)sc2nc(-c3ccccc3)cn12 | 0% | 54* | -13% | 66* | 6% | -2%
Oc1ccc(/C=N/N2CCN(c3ccccn3)CC2)cc1 | -2% | 27* | 7% | 101* | 0% | 2%
CCC(C)NCCOCCOc1ccc(C)cc1Br (stereo not drawn) | 2% | 4 | -23% | 28 | ? | -2%
O=C(NC(=S)Nc1ccccc1Br)C1CCCC1 | -5% | 38* | 13µM* | 143* | . | 0%
CNC(=S)N/N=C/c1ccc(-c2ccc(Cl)c([N+](=O)[O-])c2)o1 | 2% | 5 | -25% | 28 | -2% | 0%
O=c1[nH]c2cc([N+](=O)[O-])cc([N+](=O)[O-])c2[nH]c1=O | . | -9 | . | -10 | -10% | .
O=C1C(Cl)=C(NCCN2CCOCC2)C(=O)c2ccccc21 | -1% | 32* | ? | 63* | ? | 2%
CCOC(=O)c1c(C)[nH]c(C)c1-c1ccccc1OC | 0% | -7 | 8% | -20 | 0% | 2%
CC(C)CO/N=C1/C[C@@H](O)[C@@H](O)[C@@H]2[C@@H]3C(=O)N(c4cccc(Oc5ccccc5)c4)C(=O)[C@H]3CC[C@@H]12 | . | . | . | . | -1%[12.9 µM] | .
Cc1ccc(-n2nc(C)c3c(C)cc(=O)[nH]c32)cc1 | 7% | 21* | 2% | 32 | -24% | 1%
Cc1cc(C)cc(NC(=O)CSc2oc(-c3cccs3)nc2S(=O)(=O)c2ccccc2)c1 | -4% | . | -3% | . | . | .
C/C(=N\NC(=S)NCc1ccccc1)c1ccccc1F | -5% | 23 | 9% | 46* | -4% | 14%
O=C(CSc1ccc(-c2cccnc2)nn1)N1CCCCC1 | -9% | -7 | -20% | 1 | -7% | -6%
COn1c2c(c3c4nonc4ccc31)CCCC2 | 5% | -5 | 28µM* | -20 | ? | 6%
CC1CCc2c(sc3nc(C(C)(C)C)nc(N4CCN(C(=O)CCl)CC4)c23)C1 (stereo not drawn) | -6% | 20* | 3% | 46* | -12% | 3%
CCc1ccc(C2CC(c3ccco3)=NN2S(C)(=O)=O)cc1 (stereo not drawn) | -12% | 45* | -18% | 83* | 3% | 13µM*
C/C(CC(=O)Nc1ccc(Br)cc1)=N\NC(=O)Cc1csc(N)n1 | 3% | 29* | 11% | 27 | -14% | 4%
SMILES | Tb PYK inh | Cycloheximide cs | Sm TGR inh | Shiga toxin inh | Giardia FBPA inh | LmPK inhibitor
Cc1ccc(N2C(=O)c3ccccc3NC2(C(=O)O)c2ccccc2)cc1Cl (stereo not drawn) | 6% | 66* | -5% | 99* | 14% | 1%
O=NNc1nc2ccccc2n1Cc1ccccc1 | -14% | -4 | -3% | 11 | ? | -4%
O=C(CC(C(=O)O)c1ccc(F)cc1)c1ccc(Cl)cc1 (stereo not drawn) | 0% | 1 | -8% | -3 | 17% | 2%
Cc1ccc2[nH]c3c(NCc4ccccc4)ncnc3c2c1 | -2% | 39* | -1% | 80* | 6% | 1%
COCCNc1cnn(-c2ccccc2)c(=O)c1Cl | 5% | 25* | 9% | 39* | 5% | -5%
Cc1nc(CS(=O)(=O)c2ccccc2)cc(Sc2ccccc2Cl)n1 | 3% | 38* | 0% | 105* | 0% | 6%
COc1ccc(C(=O)N2CCCC(c3nc(-c4ccc(C)o4)no3)C2)cc1OC (stereo not drawn) | 2% | 7 | 3% | 26 | -22% | -4%
Cc1ccc(CNS(=O)(=O)c2c(C(=O)N3CCCCC3)c(C)n(C)c2C)o1 | 3% | -4 | 35µM* | 3 | -9% | 6%
CC(=O)c1cccc(NC(=O)c2noc3c2CSc2ccccc2-3)c1 | -3% | . | 11µM* | . | . | .
CC(C)(C)c1ccc(N2C(=O)Cc3c2nc(N)c(C#N)c3N)cc1 | . | 35* | -2% | 43 | -11% | 2%
COC(=O)CCc1ccc(O)cc1 | 1% | -2 | -10% | -5 | 11% | -8%
CC1CCN(c2ccc(NC(=O)Cc3ccccc3)cc2)CC1 | -11% | 14 | 0% | 16 | 0% | 8%
CC1C2(C)OCC(C#N)(C(=N)O2)C1(C#N)C#N (stereo not drawn) | . | -1 | 13µM* | 6 | -30% | 2%
COc1ccc(/C=N/OCC(=O)NC(c2ccccc2)c2ccccc2)cc1OC | -3% | 10 | -2% | 2 | -4% | 1%
CC[N+](CC)(CC)CCCCOc1ccc2c(c1)C(=O)c1cc(OCCCC[N+](CC)(CC)CC)ccc1-2 | -10% | 0 | 20µM* | 22 | -9% | -3%
Cc1ccc2nc3c(cc(C(=O)NCc4ccco4)c(=N)n3C(C)C)c(=O)n2c1 | 5% | . | 6% | . | . | .
O=C(Nc1ccc(CN2CCS(=O)(=O)CC2)cc1)c1ccc(F)cc1 | 8% | 5 | -15% | 12 | 1% | 3%
